Experiment [1] is described as follows: anti-His antibody binders, primary screen, artefact control for SMM control protein annotation, biochemical, small-molecule microarray, 635 nm fluorescence (AID 1128).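 Also: score merges feature fluorescence with signal-to-noise for each printed compound spot.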 Particulars: anti-His Alexa647 antibody binding, higher = more signal.
The subject of experiment [2] is Human papillomavirus type 1a E7 protein (residues 1-88). Put plainly: HPV1a E7 small-molecule binders, primary screen, biochemical, small-molecule microarray, residues 1-88, 635 nm (AID 1129). Particulars: small-molecule microarray binding, fluorescence 635 nm; higher = more signal.
The target of experiment [3] is Focal adhesion kinase 1 (Homo sapiens) (UniProt Q05397). Kind of experiment: small-molecule microarray binders of FAK, primary screen, biochemical, 635/667 nm fluorescence, BSA, DTT (AID 1130).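 Also: composite of spot emission at 667 nm and signal to noise over triplicate slides.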 The note with it: PTK2 binding, 635 nm fluorescence, higher = more signal.
Experiment [4] deals with Fibrinogen (Alexa647-labelled). Put plainly: fibrinogen binders on compound microarrays, profiling panel, artefact control for SMM control-protein annotation, biochemical, small-molecule microarray, 635/667 nm fluorescence (AID 1131).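 Also: z-score merges 667 nm fluorescence with per-spot signal-to-noise over triplicate slides.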 The note with it: fibrinogen-A647 binding fluorescence, higher = more signal.
Experiment [5] concerns the target Follistatin (Homo sapiens) (UniProt P19883). Kind of experiment: follistatin binders on small-molecule microarrays, primary screen, biochemical, small-molecule microarray, 635/667 nm fluorescence (AID 1132). The note with it: FST binding, 635 nm fluorescence, higher = more signal.
In experiment [6] the target is Fibroblast growth factor 2 (Homo sapiens) (UniProt P09038). Kind of experiment: FGF2 binders on small-molecule microarrays, primary screen, biochemical, small-molecule microarray, 635/667 nm fluorescence (AID 1133). The note with it: small-molecule microarray binding, FGF2, fluorescence 635/667; higher = more signal.
Experiment [7] can be described thus: mitochondrial membrane potential change in A549 cells, profiling panel, cell-based, JC-1 fluorescence, basal, 24 h, 100 nL (AID 1138).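 Also: A549 lung adenocarcinoma cells under basal conditions with no added stimulus; test concentration not given here.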 The note with it: higher = more signal.
In the next experiment the test system is Lefty1. Kind of experiment: Lefty1 binders on small-molecule microarrays, primary screen, biochemical, small-molecule microarray, 635/667 nm fluorescence (AID 1139). Particulars: small-molecule microarray binding, fluorescence 635/667; higher = more signal.
The subject of experiment [8] is wheat germ agglutinin (Triticum aestivum), Alexa647-labelled. Kind of experiment: wheat germ agglutinin binders on compound microarrays, profiling panel, artefact control for SMM control-protein annotation, biochemical, small-molecule microarray, 635/667 nm fluorescence (AID 1140).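 Also: score merges 667 nm feature emission with signal to noise over triplicate slides.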 Particulars: WGA-A647 binding, 635 nm fluorescence, higher = more signal.
Experiment [9] has as its target Luciferin 4-monooxygenase (Photinus pyralis) (UniProt P08659). Put plainly: firefly luciferase enzyme inhibitors, primary screen, biochemical, luminescence, purified enzyme, 2006 set (AID 1141).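 Also: cell-free assay with purified firefly luciferase at 100 ng per well in PBS; test concentration not given here.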 Particulars: SteadyGlo luminescence, 30 min, higher = more signal, called active from +8 up or from −8 down.
Experiment [10] deals with Wnt5a (protein binding on small-molecule microarray). Kind of experiment: Wnt5a binders on small-molecule microarray, primary screen, biophysical, 635/667 nm fluorescence (AID 1142).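 Also: fluorescence read at 667 nm with signal to noise per printed feature.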 The note with it: 635 nm fluorescence, higher = more signal.
Experiment [11] can be described thus: cell viability in Huh7 cells, primary screen, cytotoxicity control for HCV replication inhibitor project, CellTiter-Glo luminescence, basal, 48 h (AID 1143).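 Also: Huh7 hepatoma cells carrying a hepatitis C replication reporter with no stimulus; test concentration not given here.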 The note with it: Huh7 HCV replicon, higher = more signal, called active from +8 up or from −8 down. (In ATP-based viability assays light output follows the ATP content of the culture.)
Experiment [12] in a line: P. aeruginosa biofilm formation inhibitors, primary screen, PAO1 strain, BacTiter-Glo luminescence, LB-PBS (AID 1144). Particulars: 12 h, higher = more signal.
Experiment [13] is described as follows: CREB reporter modulators without forskolin, primary screen, cell-based, PC12, CRE-LacZ reporter, unstimulated (AID 1145). The note with it: no forskolin, luminescence, 4.5 h, higher = more signal, called active from +8 up or from −8 down.
Experiment [14] in a line: CREB reporter modulators under forskolin, primary screen, cell-based, PC12, CRE-LacZ reporter, forskolin-stimulated (AID 1146).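 Also: PC12 cells with 6xCRE LacZ reporter stimulated by forskolin 10 µM; beta-galactosidase reporter signal reflecting CREB driven transcription.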 The note with it: luminescence, 4.5 h, higher = more signal, called active from +8 up or from −8 down.
Experiment [15] has as its target Streptavidin (Streptomyces avidinii) (UniProt P22629). Kind of experiment: streptavidin binders on small-molecule microarray, primary screen, artefact control for SMM compound annotation, biophysical, 635/667 nm fluorescence (AID 1147).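 Also: signal reflects streptavidin binding to arrayed compounds as a control protein.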 Particulars: streptavidin binding, higher = more signal.
The nature of experiment [16]: small-molecule binders of probe aInhba, primary screen, biochemical, small-molecule microarray, 635/667 nm fluorescence (AID 1148).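 Also: score merges 667nm spot fluorescence with signal-to-noise for antibody binding to printed compounds.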 The note with it: higher = more signal.
Experiment [17] addresses Torsin-1A (Homo sapiens) (UniProt O14656). Put plainly: torsin A binders from cell lysate, primary screen, small-molecule microarray, wild-type, 635/667 nm (AID 1149). The note with it: COS7 hTOR1A-WT lysate, 635 nm fluorescence, higher = more signal.
Experiment [18] shares this target. Kind of experiment: small-molecule binders of mutant TOR1A in lysate, primary screen, cell lysate, small-molecule microarray, COS7 lysate, 635/667 nm fluorescence (AID 1150).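 Also: score pools 667 nm emission and signal to noise measuring lysate protein binding.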 The note with it: COS7 hTOR1A mutant lysate, 635 nm fluorescence, higher = more signal.
Experiment [19] relates to Sonic hedgehog protein (Shh). Put plainly: small-molecule binders of Shh protein, primary screen, biochemical, small-molecule microarray, 635/667 nm fluorescence (AID 1151).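 Also: Shh protein binding to compounds spotted on small-molecule microarray slides; score combines spot fluorescence intensity with signal-to-noise across triplicate slides.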 Particulars: small-molecule microarray binding, 635 nm fluorescence; higher = more signal.

Calls of active or inactive are those of the source. Unless noted, no rule for the calls is given here.

Chain of Follistatin (Homo sapiens) (P19883 whole entry, looked up): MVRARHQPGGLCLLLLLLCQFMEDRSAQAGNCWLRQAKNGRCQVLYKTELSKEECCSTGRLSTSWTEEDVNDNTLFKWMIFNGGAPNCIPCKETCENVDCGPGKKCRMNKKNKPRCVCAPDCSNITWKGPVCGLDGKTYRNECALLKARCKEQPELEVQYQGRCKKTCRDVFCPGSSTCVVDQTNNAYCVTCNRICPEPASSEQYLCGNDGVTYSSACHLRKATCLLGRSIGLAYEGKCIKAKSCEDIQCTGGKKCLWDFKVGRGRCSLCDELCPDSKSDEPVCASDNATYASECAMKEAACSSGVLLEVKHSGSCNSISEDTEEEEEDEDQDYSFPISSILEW
Chain of Focal adhesion kinase 1 (Homo sapiens) (Q05397 whole entry, looked up): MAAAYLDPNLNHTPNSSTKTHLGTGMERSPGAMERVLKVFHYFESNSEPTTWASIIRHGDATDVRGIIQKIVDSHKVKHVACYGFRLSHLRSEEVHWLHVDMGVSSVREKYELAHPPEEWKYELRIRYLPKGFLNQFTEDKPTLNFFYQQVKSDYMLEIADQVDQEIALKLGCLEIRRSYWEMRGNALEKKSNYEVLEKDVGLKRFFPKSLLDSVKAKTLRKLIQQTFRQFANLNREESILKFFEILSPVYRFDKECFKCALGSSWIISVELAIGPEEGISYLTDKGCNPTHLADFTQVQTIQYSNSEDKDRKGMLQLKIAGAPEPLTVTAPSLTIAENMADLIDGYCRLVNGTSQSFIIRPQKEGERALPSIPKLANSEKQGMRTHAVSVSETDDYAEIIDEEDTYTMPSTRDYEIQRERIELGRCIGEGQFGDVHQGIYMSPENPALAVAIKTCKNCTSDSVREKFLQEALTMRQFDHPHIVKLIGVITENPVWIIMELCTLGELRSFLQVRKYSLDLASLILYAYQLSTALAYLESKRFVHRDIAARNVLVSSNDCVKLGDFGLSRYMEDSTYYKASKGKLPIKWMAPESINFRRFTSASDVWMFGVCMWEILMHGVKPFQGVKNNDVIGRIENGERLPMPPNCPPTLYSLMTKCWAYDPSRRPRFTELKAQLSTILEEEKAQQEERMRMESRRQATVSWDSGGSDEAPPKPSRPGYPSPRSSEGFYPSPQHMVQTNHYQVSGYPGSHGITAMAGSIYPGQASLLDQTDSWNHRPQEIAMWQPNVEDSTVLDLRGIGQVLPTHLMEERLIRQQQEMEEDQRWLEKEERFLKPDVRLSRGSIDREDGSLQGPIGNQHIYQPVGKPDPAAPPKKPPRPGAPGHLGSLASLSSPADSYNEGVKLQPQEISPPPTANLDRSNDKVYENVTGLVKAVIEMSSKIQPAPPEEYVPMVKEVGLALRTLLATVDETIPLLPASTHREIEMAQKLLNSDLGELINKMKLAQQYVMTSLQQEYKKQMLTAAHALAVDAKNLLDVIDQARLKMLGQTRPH
Chain of Torsin-1A (Homo sapiens) (O14656 whole entry, looked up): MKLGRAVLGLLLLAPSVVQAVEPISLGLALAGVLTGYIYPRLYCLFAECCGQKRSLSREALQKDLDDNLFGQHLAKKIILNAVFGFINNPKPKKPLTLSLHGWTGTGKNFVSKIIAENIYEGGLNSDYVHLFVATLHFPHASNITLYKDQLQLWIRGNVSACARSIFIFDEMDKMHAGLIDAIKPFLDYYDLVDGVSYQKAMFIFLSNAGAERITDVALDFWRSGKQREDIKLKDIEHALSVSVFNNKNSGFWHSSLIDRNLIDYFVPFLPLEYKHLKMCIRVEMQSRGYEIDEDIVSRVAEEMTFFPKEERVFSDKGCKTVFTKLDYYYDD
Chain of Luciferin 4-monooxygenase (Photinus pyralis) (P08659 whole entry, looked up): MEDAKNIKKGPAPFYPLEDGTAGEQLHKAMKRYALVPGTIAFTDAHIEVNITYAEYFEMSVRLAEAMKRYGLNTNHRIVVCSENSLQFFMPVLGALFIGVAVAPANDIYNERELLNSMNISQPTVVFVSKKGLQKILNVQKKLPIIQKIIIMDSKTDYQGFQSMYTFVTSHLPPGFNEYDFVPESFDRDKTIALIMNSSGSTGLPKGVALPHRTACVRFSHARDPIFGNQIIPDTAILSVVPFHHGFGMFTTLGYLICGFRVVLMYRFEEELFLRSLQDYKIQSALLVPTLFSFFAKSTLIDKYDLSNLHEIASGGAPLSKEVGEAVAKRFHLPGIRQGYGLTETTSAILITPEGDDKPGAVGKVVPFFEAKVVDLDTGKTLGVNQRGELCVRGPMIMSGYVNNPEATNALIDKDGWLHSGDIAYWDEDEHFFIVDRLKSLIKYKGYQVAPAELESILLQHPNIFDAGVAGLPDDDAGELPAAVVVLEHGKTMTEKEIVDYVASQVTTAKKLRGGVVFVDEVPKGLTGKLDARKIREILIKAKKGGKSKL
Chain of Fibroblast growth factor 2 (Homo sapiens) (P09038 whole entry, looked up): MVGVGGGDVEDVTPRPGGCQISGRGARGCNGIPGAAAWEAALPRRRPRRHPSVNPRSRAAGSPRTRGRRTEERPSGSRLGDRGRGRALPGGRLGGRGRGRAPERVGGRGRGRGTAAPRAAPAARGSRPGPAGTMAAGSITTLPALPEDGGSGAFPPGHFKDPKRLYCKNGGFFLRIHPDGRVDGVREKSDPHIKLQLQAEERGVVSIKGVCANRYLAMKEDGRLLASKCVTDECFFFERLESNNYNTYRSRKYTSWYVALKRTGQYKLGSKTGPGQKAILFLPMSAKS
Chain of Streptavidin (Streptomyces avidinii) (P22629 whole entry, looked up): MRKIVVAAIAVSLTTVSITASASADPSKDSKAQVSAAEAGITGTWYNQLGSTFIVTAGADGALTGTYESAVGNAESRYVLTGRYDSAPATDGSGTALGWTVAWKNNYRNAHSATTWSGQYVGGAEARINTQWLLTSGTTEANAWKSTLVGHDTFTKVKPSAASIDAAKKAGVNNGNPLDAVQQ

For `O=C(CS)NCCCCCNC(=O)[C@@H]1C[C@@H]2C(=O)NCC(=O)N2[C@@H]1c1ccc(O)cc1`, the composite z-score in [1] was 1.79; in [2], 0.443; in experiment [3] it was 0.393; in experiment [4], -0.135; in experiment [5] it was 1.18; in experiment [6], 1.24. The composite z-score in the experiment with Lefty1 is 0.269; in experiment [8], -0.855; in experiment [10], -0.0716; in experiment [15], -0.618; in [16] it was 0.0275; with Torsin-1A (Homo sapiens) [17], 0.507. Besides, the composite z-score with Torsin-1A (Homo sapiens) [18] came out at 0.0395; in experiment [19], 1.44. Further, the z-score in experiment [7] was -0.977; in experiment [9], -1.24 (inactive); in experiment [11], -0.454 (inactive); in experiment [12] it was -0.171 (inactive); in [13], 0.281 (inactive); in experiment [14], 0.208 (inactive).

As to `O=C(NC1CC1)[C@@H]1c2ccccc2C(=O)N(Cc2cc(F)cc(C(F)(F)F)c2)[C@H]1c1ccc(CO)cc1`, the composite z-score is 1.23 in [1]; -0.454 in [2]; 0.315 in experiment [3]; -0.399 in [4]; 0.542 in experiment [5]; -0.258 in [6]. The composite z-score with Lefty1 was -0.396; in experiment [8] it was 0.569; in experiment [10] it was 0.518; in experiment [15], -0.685; in experiment [16], -0.0468; with Torsin-1A (Homo sapiens) [17], 0.517. For the same compound, the composite z-score is 0.543 in the experiment with Torsin-1A (Homo sapiens) [18] and -0.296 in experiment [19]. In addition, the z-score in experiment [7] is 0.739; in [9], -0.124 (inactive); in [11], -0.335 (inactive); in [12] it was -0.435 (inactive); in experiment [13], 0.001 (inactive); in [14], 0.162 (inactive).

`C[N+](C)(C)CCCC[C@@H]1NC(=O)[C@@H]2C[C@H](C(=O)NCCCCCN)[C@H](c3ccc(O)cc3)N2C1=O`: the composite z-score stood at 2.08 in experiment [1]; 1.05 in experiment [2]; 0.0992 in experiment [3]; 0.927 in experiment [4]; 1.4 in [5]; 1.8 in experiment [6]. For the same compound, the composite z-score turned out to be 1.64 in the experiment on Lefty1; 0.87 in [8]; 0.557 in [10]; 1.49 in [15]; 0.491 in experiment [16]; 0.632 with Torsin-1A (Homo sapiens) [17]. In addition, the composite z-score was 0.659 with Torsin-1A (Homo sapiens) [18] and 1.61 in [19]. Moreover, the z-score in experiment [7] was 0.962; in experiment [9], -1.26 (inactive); in experiment [11], -0.496 (inactive); in experiment [12] it was -0.771 (inactive); in experiment [13], 0.143 (inactive); in experiment [14], -0.441 (inactive).

With `C=C(CCCC)/C(=C/C[C@@H](OC(C)=O)c1ccccc1OCCO)c1cc(C(=O)OC)ccc1OC`, the composite z-score was -0.9 in [1]; -0.2 in [2]; -0.0448 in [3]; 0.259 in experiment [4]; 0.35 in experiment [5]; 0.16 in [6]. Moreover, the composite z-score in the experiment on Lefty1 is 0.384; in experiment [8], 0.0424; in experiment [10] it was -0.115; in [15] it was -0.478; in [16], -0.15; with Torsin-1A (Homo sapiens) [17], 0.0851. Moreover, the values for the composite z-score (with Torsin-1A (Homo sapiens) [18]; in experiment [19]) were 0.0547 and 0.566, respectively. In addition, the z-score was 2.6 in [7]; -2.02 (inactive) in [9]; -0.774 (inactive) in [11]; -0.341 (inactive) in experiment [12]; 16 (active) in experiment [13]; -1.14 (inactive) in [14].
